Inconclusive results are not listed. Calls of active or inactive are those of the source. Calls follow the shape of the dose curve; as a rule, active = well fitted cell-killing curve with a large enough effect in the repeat runs; inconclusive = weak or mixed curves; inactive = no such curve, though single readings can be large or run the other way.

From PubChem BioAssay (Tox21) come the findings set out here.
% is scaled to controls: 0 for no effect and ±100 for the full control effect; potency is read from the fitted curve at half-maximal effect.

A short description of this test: qHTS assay to identify small molecule antagonists of the peroxisome proliferator-activated receptor delta (PPARd) signaling pathway - cell viability counter screen (AID 743213). Also: nearly all actives have a fitted effect of over 50% in size. Particulars: PPARd-bla HEK293H viability, CellTiter-Glo luminescence, 17 h; series mostly up to 62 µM; viability change, negative = cytotoxic: at the top concentration. From the text:
U.S. Tox21 Program National Center for Advancing Translational Sciences [NCATS] NIH Chemical Genomics Center [NCGC] U.S. Environmental Protection Agency [EPA] National Institutes of Environmental Health Sciences [NIEHS] National Toxicology Program [NTP] U.S. Food and Drug Administration [FDA] Tox21 Assay Overview: The peroxisome proliferator-activated receptors (PPARs) are lipid-activated transcription factors of the nuclear receptor superfamily with three distinct subtypes namely PPAR alpha, PPAR delta (PPARd) and PPAR gamma. All these subtypes heterodimerizes with Retinoid X receptor (RXR) and have different physiological functions. […] To identify the compounds that inhibit PPAR-delta signaling, GeneBLAzer PPAR delta UAS-bla HEK293H cell line (Invitrogen, Carlsbad, CA, USA) containing a beta-lactamase reporter gene under the control of an Upstream Activator Sequence (UAS) was used to screen the Tox21 compound library. The cytotoxicity of the Tox21 compound library against the PPARd-bla cell line was tested in parallel by measuring the cell viability using CellTiter-Glo assay (Promega, Madison, WI) in the same wells.
Tox21 Assay Protocol Summary: PPARd-bla cells were dispensed at 3000 cells/5uL/well in 1536-well black wall/clear bottom plates using a Multidrop Combi (Thermo Fisher Scientific, Waltham, MA) dispenser. After the assay plates were incubated at 37 C and 5% CO2 for 5 h, 23 nL of compounds dissolved in DMSO, positive controls or DMSO only was transferred to the assay plate by a Pintool station (Kalypsys, San Diego, CA), followed by addition of 1ul L165041 (300 nM, final concentration in the wells). The assay plates were incubated at 37 C for 17 h, and then 1 uL of LiveBLAzerTM B/G FRET substrate was added using a Bioraptr Flying Reagent Dispenser (FRD) workstation (Beckman Coulter, Indianapolis, IN, USA). The assay plates were incubated at room temperature for 2 h and fluorescence intensity was measured by an Envision plate reader (PerkinElmer, Shelton, CT). For cell viability readout that measures cytotoxicity, 3 ul/well of CellTiter-Glo reagent was added into the assay plates using a Bioraptr FRD. After 30 min incubation at room temperature, the luminescence intensity in the plates was measured using a ViewLux plate reader (PerkinElmer).
Consider `N#CC(C#N)=Cc1ccc(O)c(O)c1`, for which the “viability change, negative = cytotoxic” value was 2.26% (inactive). Still for that read-out and setting: under `O=C(O)CCCOc1ccc(Cl)cc1Cl` stands 13.5% (inactive). For `Nc1cc(Cl)cc(C(=O)O)c1Cl`, the Potency entry was “inactive”. As for `Cc1ccc2c(C)cccc2c1`, the “viability change, negative = cytotoxic” value is 1.15% (inactive). As for `CC(=O)OC(c1ccccc1)C(Cl)(Cl)Cl` (stereo not given), the “viability change, negative = cytotoxic” value was -8.87% (inactive). Same read-out and setting: under `CCOC(=O)c1cncn1C(C)c1ccccc1` (stereo not given) stands -0.298% (inactive); under `CCCN(CCC)C(=O)Cc1c(-c2ccc(Cl)cc2)nc2ccc(Cl)cn12`, -0.0124% (inactive); under `Cc1nnc(-c2ccccc2)c(=O)n1N`, 1.57% (inactive). Take `Cc1ccccc1`: the “viability change, negative = cytotoxic” value was 21.9% (inactive). `Nc1ccc2c(c1)Cc1ccccc1-2`: the “viability change, negative = cytotoxic” value was 1.52% (inactive). The same measure, in the same setting: under `CCNC(=O)NC(=O)/C(C#N)=N/OC` stands -11.7% (inactive). The same measure, in the same setting: under `Cc1nc2ccccc2c(=O)n1-c1ccccc1Cl` stands 7.16% [at 80.4 µM] (inactive); under `CCCCCCCCCCCCN=C(N)N`, -15.8% [at 2.83 µM] (inactive). The same measure, in the same setting: to `O=C([O-])c1ccccn1.O=C([O-])c1ccccn1.O=C([O-])c1ccccn1.[Cr+3]` belongs 16.6% (inactive); to `N#CC1(N=NC2(C#N)CCCCC2)CCCCC1`, -2.39% (inactive); to `O=C(O)c1cc(I)cc(I)c1I`, 3.76% [at 80.4 µM] (inactive). As for `CCOC(=O)C1OC1(C)c1ccccc1` (stereo not given), the Potency entry was “inactive”. With `CN(C)N`, the “viability change, negative = cytotoxic” value was 21.6% (inactive).

On to `O=[N+]([O-])/C=C/c1ccccc1`, for which the Potency was 44.4 µM (active).

Regarding `O=C(NCNC(=O)NC1C(=O)NC(=O)N1CO)NC1C(=O)NC(=O)N1CO` (stereo not given), the “viability change, negative = cytotoxic” value is 2.3% (inactive).

As for `Nc1cccc2ccccc12`, the Potency entry is “inactive”. For `COC(=O)C1(O)c2ccccc2-c2ccccc21`, the “viability change, negative = cytotoxic” value is -7.84% (inactive). Same read-out and setting: to `CCCCOC(=O)CCC(=O)OCCCC` belongs -1.13% (inactive); to `O=[N+]([O-])O[C@H]1CO[C@H]2[C@@H]1OC[C@H]2O[N+](=O)[O-]`, 10.7% (inactive).

As for `CC(C)c1ccc(OP(=O)(Oc2ccc(C(C)C)cc2)Oc2ccc(C(C)C)cc2)cc1`, the Potency is 4.89 µM (active).

With `CON(C)C(=O)Nc1ccc(Cl)cc1`, the “viability change, negative = cytotoxic” value was -4.15% (inactive). Same read-out and setting: under `O=C(Cc1ccccc1)c1ccccc1` stands 5.66% (inactive); under `CCOP(=S)(OCC)SCSc1cc(Cl)ccc1Cl`, -2.5% (inactive).

`C=CCOCC1CO1` (stereo not given): the “viability change, negative = cytotoxic” value was -4.53% (inactive).

As for `CC(C)OC(=O)Cc1ccccc1`, the “viability change, negative = cytotoxic” value is 13.4% [at 80.4 µM] (inactive). Same read-out and setting: under `CCC(=O)O[C@@H]1C=C2CCC3C(CCC4(C)C3CC[C@@H]4OC(=O)CC)C2CC1` (stereo not given in full) stands 19.9% (inactive); under `O=C1CC[C@@]2(O)[C@H]3Cc4ccc(O)c5c4[C@@]2(CCN3CC2CC2)[C@H]1O5`, 11.8% (inactive); under `CCCC1CCCCN1` (stereo not given), 14.4% (inactive). Same read-out and setting: to `NCCc1cc(O)c(O)cc1O` belongs 2.32% (inactive).

In the case of `OC[P+](CO)(CO)CO`, the “viability change, negative = cytotoxic” value was -1.73% (inactive). Same read-out and setting: to `Nc1ccccc1C(=O)OCCc1ccccc1` belongs -23% (inactive); to `O=C(N/N=C/c1ccc([N+](=O)[O-])o1)c1cc([N+](=O)[O-])cc([N+](=O)[O-])c1O`, 4.7% (inactive).

As to `CC(C)C1(C)N=C(c2ncccc2C(=O)O)NC1=O` (stereo not given), the “viability change, negative = cytotoxic” value is 6.41% (inactive). In the case of `CC(Cc1ccccc1)NCc1ccccc1Cl` (stereo not given), the “viability change, negative = cytotoxic” value was -16.5% (inactive). On the same count and under the same terms, to `CC(Oc1cccc(Cl)c1)C(=O)O` (stereo not given) belongs 0.546% (inactive).
